{
  "source": "PubChem BioAssay (Tox21)",
  "note": "Several values for one entry are separate records, joined by “and”; a condition that tells them apart may be missing. Equal entries are not always repeated. Results filed as inconclusive are left out. Where a call stands in place of a potency, no number is given. Some compounds were tested as several samples or in several runs, with calls that do not always agree. Activity calls are given as the source filed them. The call rests on the fitted dose curve; in most records, active means well fitted cell-killing curve with a large enough effect in the repeat runs; inconclusive means weak or mixed curves, or effect the other way; inactive means no such curve, though single readings can be large or run the other way. Potency means the concentration at half of the fitted maximal effect.",
  "data": [
    {"experiment": "Caspase-3/7 induction in CHO-K1 cells by small molecules, qHTS cell viability counter screen (AID 1346979); further: nearly all actives have a fitted effect of over 35% in size", "conditions": "CellTiter-Fluor fluorescence, 17 h; series mostly up to 92.4 µM; activity change, negative = cytotoxicity: at the top concentration", "source_text": "National Center for Advancing Translational Sciences [NCATS]\nNIH Chemical Genomics Center [NCGC]\nU.S. Environmental Protection Agency [EPA]\nNational Institutes of Environmental Health Sciences [NIEHS]\nNational Toxicology Program [NTP]\nU.S. Food and Drug Administration [FDA]\nApoptosis is a process of programmed cell death and plays a central role in the development of multicellular organisms. It is a highly regulated process and induces cell death by activating caspases, which are the members of cysteine aspartic acid-specific protease (caspase) family. Caspases involved in apoptosis are classified by their mechanism of action as initiator caspases (caspase-2, -8, -9 and -10) and executioner caspases (caspase-3, -6, and -7). Inhibition of apoptosis results in number of cancers, autoimmune diseases, inflammatory diseases and viral infection. To identify small molecule compounds that induce apoptosis, a homogeneous, luminescent Caspase-Glo 3/7 assay was used. Wild type CHO-K1 cells were used to screen Tox21 libraries for identifying caspase-3/7 activity inducers. Also cytotoxicity of the compounds was tested in parallel by measuring the cell viability using CellTiter-Fluor assay system in the same wells.\nTox21 Assay Protocol Summary:\nCHO-K1 cells were dispensed at 1,500 per well in 5uL of culture medium into white solid bottom 1536-well plates (Corning Life Sciences, Corning, NY) using a Multidrop Combi (Thermo Scientific, Waltham, MA) dispenser. The assay plates were incubated at 37 C and 5% CO2 for 5hr, and then 23nL of compounds dissolved in DMSO and positive control were transferred using a Pintool station (Wako, San Diego, CA). The assay plates were incubated at 37C and 5% CO2 for 17hr. For cytotoxicity read, after 16hr incubation at 37C, 1uL CellTiter-Fluor reagent (Promega Corporation, Madison, WI) was added to each well of the assay plates using Flying Reagent Dispenser (FRD, Aurora Discovery, San Diego, CA). After 1hr incubation at 37C and 5% CO2, the fluorescence signal was quantified using a ViewLux plate reader (PerkinElmer, Shelton, CT).", "values": [
      {"smiles": "CC(C)(C)C1CCC(O)CC1", "note": "(stereo not given)", "Potency": "inactive"},
      {"smiles": "O=[N+]([O-])c1cc(N(CCO)CCO)ccc1NCCO", "Potency": "27.3 µM (active) and 30.6 µM (active)"},
      {"smiles": "CCCCCCCCCCCCOCC1CO1", "note": "(stereo not given)", "Potency": "inactive"},
      {"smiles": "CC1=C(CC(=O)O)c2cc(F)ccc2/C1=C\\c1ccc(S(C)=O)cc1", "note": "(stereo not given)", "activity change, negative = cytotoxicity": "-12.7% [at 42.5 µM] (inactive)"},
      {"smiles": "CC1(C)O[C@@H]2C[C@H]3[C@@H]4C[C@H](F)C5=CC(=O)CC[C@]5(C)[C@H]4[C@@H](O)C[C@]3(C)[C@]2(C(=O)CO)O1", "Potency": "inactive"},
      {"smiles": "Nc1c(S(=O)(=O)O)cc(Br)c2c1C(=O)c1ccccc1C2=O", "Potency": "48.6 µM (active)"},
      {"smiles": "CC1Cc2ccccc2N1NC(=O)c1ccc(Cl)c(S(N)(=O)=O)c1", "note": "(stereo not given)", "Potency": "inactive"},
      {"smiles": "Cc1cc(NS(=O)(=O)c2ccc(N)cc2)no1", "activity change, negative = cytotoxicity": "1.68% [at 42.5 µM] (inactive)"},
      {"smiles": "O=S(=O)(Oc1ccc(Cl)cc1Cl)c1ccccc1", "Potency": "inactive"},
      {"smiles": "CC1(C)CC(N=C=O)CC(C)(CN=C=O)C1", "note": "(stereo not given)", "Potency": "inactive"},
      {"smiles": "CC(=O)[C@@]1(O)CC[C@H]2[C@@H]3CCC4=CC(=O)CC[C@]4(C)[C@H]3CC[C@@]21C", "Potency": "inactive"},
      {"smiles": "CC[Si](OC(C)=O)(OC(C)=O)OC(C)=O", "Potency": "inactive"},
      {"smiles": "C=C(C#N)C(=O)OCC", "Potency": "inactive and 61.1 µM (active)"},
      {"smiles": "CCc1ccccc1O", "Potency": "inactive"},
      {"smiles": "COC(=O)c1ccccc1O", "Potency": "inactive"},
      {"smiles": "Nc1nc2ncc(CNc3ccc(C(=O)N[C@@H](CCC(=O)O)C(=O)O)cc3)nc2c(=O)[nH]1", "Potency": "inactive"},
      {"smiles": "c1ccc2[nH]cnc2c1", "Potency": "inactive"},
      {"smiles": "CCOC(=O)/C=C\\C(=O)OCC", "Potency": "inactive"},
      {"smiles": "Cc1cc(O)c2c(c1)C(=O)c1cc(O)cc(O)c1C2=O", "Potency": "48.6 µM (active)"},
      {"smiles": "CC#C[C@]1(O)CC[C@H]2[C@@H]3CCC4=CC(=O)CCC4=C3[C@@H](c3ccc(N(C)C)cc3)C[C@@]21C", "Potency": "30.6 µM (active)"},
      {"smiles": "O=C(c1cc(O)c(O)c(O)c1)c1ccc(O)c(O)c1O", "Potency": "48.4 µM (active) and 54.5 µM (active) and 29.8 µM (active)"},
      {"smiles": "O=S(=O)(O)CCS", "Potency": "inactive"},
      {"smiles": "CCCCCCCCCC(=O)O", "Potency": "inactive"},
      {"smiles": "O=C1N=C(O)CN1/N=C/c1ccc(-c2ccc([N+](=O)[O-])cc2)o1", "Potency": "54.5 µM (active) and 26.6 µM (active)"},
      {"smiles": "O=c1c(-c2ccc(O)cc2)coc2cc(O)ccc12", "activity change, negative = cytotoxicity": "-1.7% (inactive)"},
      {"smiles": "COC(=O)Nc1nc2ccc(Sc3ccccc3)cc2[nH]1", "Potency": "30.6 µM (active) and 10.6 µM (active)"},
      {"smiles": "CCCCCCCCCCC=CC1CC(=O)OC1=O", "note": "(stereo not given)", "Potency": "inactive"},
      {"smiles": "CCOC(=O)C1OC1c1ccccc1", "note": "(stereo not given)", "Potency": "inactive"},
      {"smiles": "CN(C)c1cccc(O)c1", "Potency": "inactive"},
      {"smiles": "NC(=O)/N=N/C(N)=O", "Potency": "inactive"},
      {"smiles": "CCCCC(CC)C(=O)OCCOCCOCCOC(=O)C(CC)CCCC", "note": "(stereo not given)", "Potency": "inactive"},
      {"smiles": "CC(C)n1c(/C=C/[C@@H](O)C[C@@H](O)CC(=O)O)c(-c2ccc(F)cc2)c2ccccc21", "activity change, negative = cytotoxicity": "-11% (inactive)"},
      {"smiles": "CCCCOCCOCCOC(=O)CCCCC(=O)OCCOCCOCCCC", "Potency": "inactive"},
      {"smiles": "CCc1ccc(O)cc1", "Potency": "inactive"},
      {"smiles": "Cc1ccc(N)c(S(=O)(=O)O)c1", "Potency": "inactive"},
      {"smiles": "CNC[C@H](O)[C@@H](O)[C@H](O)[C@H](O)CO", "Potency": "inactive"},
      {"smiles": "CC1CC(OC(=O)c2ccccc2O)CC(C)(C)C1", "note": "(stereo not given)", "Potency": "inactive"},
      {"smiles": "CCC(=O)O", "Potency": "inactive"},
      {"smiles": "CCCCCCC(C)(C)S", "Potency": "inactive"},
      {"smiles": "C=C(C)C(=O)OCCCCCC", "activity change, negative = cytotoxicity": "3.51% (inactive)"}
    ]}
  ]
}
